According to PubChem BioAssay (EPA / NIEHS):
The source made the active and inactive calls. The calls were made as follows: active = hit-call score of the fitted dose curve at least 0.9, where 1 is the maximum; inactive = score below 0.9.

Tests used:
Conditions in all cases: mRNA level, 48 h; actives raise or lower the signal
[1] = read-out: Cytochrome P450 (CYP1A1), CYP1A1 (gene 1543); assay: LTEA_HepaRG_CYP1A1: Life Technologies and Expression Analysis (LTEA) Assay for Cytochrome P450 (CYP1A1) using HepaRG (AID 2283454)
Summary of the method: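 Using HepaRG cultures with 0.5% DMSO as vehicle, eight-concentration exposures (max 100 uM) lasted 48 h. Transcript levels were measured by TaqMan qRT-PCR and normalized to ACTB, GAPDH and POLR2A.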

[2] = read-out: Forkhead box O1 (FOXO1), FOXO1 (gene 2308); assay: LTEA_HepaRG_FOXO1: Life Technologies and Expression Analysis (LTEA) Assay for Forkhead box O1 (FOXO1) using HepaRG (AID 2283456)
Summary of the method: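 Using one lot of HepaRG hepatic cells kept in 0.5% DMSO, the team applied test chemicals in duplicate, half-log dilutions from 100 uM, for 48 h. Expression, normalised to ACTB/GAPDH/POLR2A, was compared with vehicle in either direction.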

[3] = read-out: Forkhead box O3 (FOXO3), FOXO3 (gene 2309); assay: LTEA_HepaRG_FOXO3: Life Technologies and Expression Analysis (LTEA) Assay for Forkhead box O3 (FOXO3) using HepaRG (AID 2283459)
Summary of the method: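 Gene-expression endpoint: FOXO3 transcript level by qRT-PCR in HepaRG cultures treated 48 h with chemicals up to 100 uM (half-log, 0.5% DMSO vehicle).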

[4] = read-out: ABC Transporter (ABCB1), ABCB1 (gene 5243); assay: LTEA_HepaRG_ABCB1: Life Technologies and Expression Analysis (LTEA) Assay for ABC Transporter (ABCB1) using HepaRG (AID 2283460)
Summary of the method: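 Human liver HepaRG line treated 48 h with up to 100 uM compound (eight half-log points, 0.5% DMSO); ABCB1 mRNA change fitted bidirectionally against DMSO controls.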

[5] = read-out: growth arrest and DNA damage 45 (GADD45B), GADD45B (gene 4616); assay: LTEA_HepaRG_GADD45B: Life Technologies and Expression Analysis (LTEA) Assay for growth arrest and DNA damage 45 (GADD45B) using HepaRG (AID 2283461)
Summary of the method: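 Human HepaRG monolayers receive chemicals for 48 h at eight half-log concentrations, highest 100 uM, in 0.5% DMSO. Expression is measured by TaqMan qRT-PCR and normalized to ACTB, GAPDH and POLR2A.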

[6] = read-out: ABC Transporter (ABCC3), ABCC3 (gene 8714); assay: LTEA_HepaRG_ABCC3: Life Technologies and Expression Analysis (LTEA) Assay for ABC Transporter (ABCC3) using HepaRG (AID 2283462)
Summary of the method: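 Transcriptional change of ABCC3 in HepaRG after 48 h treatment, determined by qRT-PCR normalized to endogenous controls. Concentrations spanned eight half-log steps to 100 uM in 0.5% DMSO.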

[7] = read-out: ABC Transporter (ABCB11), ABCB11 (gene 8647); assay: LTEA_HepaRG_ABCB11: Life Technologies and Expression Analysis (LTEA) Assay for ABC Transporter (ABCB11) using HepaRG (AID 2283463)
Summary of the method: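 Using HepaRG cultures held in 0.5% DMSO, chemicals were tested at half-log dilutions from 100 uM for 48 h. Induction or suppression of ABCB11 mRNA, normalized to ACTB, GAPDH and POLR2A, was fitted bidirectionally against vehicle.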

[8] = read-out: ABC Transporter (ABCC2), ABCC2 (gene 1244); assay: LTEA_HepaRG_ABCC2: Life Technologies and Expression Analysis (LTEA) Assay for ABC Transporter (ABCC2) using HepaRG (AID 2283464)
Summary of the method: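 After plating and 48 h culture, HepaRG medium is replaced with serum-free induction medium and chemicals are added (8 concentrations, max 100 uM, 0.5% DMSO) for 48 h. Total RNA then undergoes qRT-PCR for ABCC2 with housekeeping normalization.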

[9] = read-out: Peroxisomal acyl-coenzyme A oxidase 1 (ACOX1) gene, ACOX1 (gene 51); assay: LTEA_HepaRG_ACOX1: Life Technologies and Expression Analysis (LTEA) Assay for Peroxisomal acyl-coenzyme A oxidase 1 (ACOX1) gene using HepaRG (AID 2283467)
Summary of the method: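 Human HepaRG hepatic cultures, 48 h treatment with test chemicals up to 100 uM. ACOX1 expression read by qRT-PCR relative to 0.5% DMSO vehicle.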

[10] = read-out: Alkaline Phosphatase, Placental (ALPP) gene, ALPP (gene 250); assay: LTEA_HepaRG_ALPP: Life Technologies and Expression Analysis (LTEA) Assay for Alkaline Phosphatase, Placental (ALPP) gene using HepaRG (AID 2283468);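 as to AC50: differentiated human HepaRG liver cells in serum-free induction medium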
Summary of the method: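 Using human liver HepaRG cells, chemicals are tested in duplicate over 48 h at half-log concentrations topping at 100 uM; phenobarbital 1 mM serves as induction control. ALPP mRNA change by qRT-PCR, bidirectional fit against vehicle.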

[11] = read-out: Bcl-2 (BAD) gene, BAD (gene 572); assay: LTEA_HepaRG_BAD: Life Technologies and Expression Analysis (LTEA) Assay for Bcl-2 (BAD) gene using HepaRG (AID 2283469)
Summary of the method: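 Activity values reflect up- or down-regulation of BAD mRNA in human HepaRG hepatic cells treated 48 h in serum-free medium, with eight-point half-log dosing capped at 100 uM and 0.5% DMSO vehicle.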

[12] = read-out: adenosine kinase (ADK) gene, ADK (gene 132); assay: LTEA_HepaRG_ADK: Life Technologies and Expression Analysis (LTEA) Assay for adenosine kinase (ADK) gene using HepaRG (AID 2283471)
Summary of the method: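 HepaRG (human liver), 48 h chemical exposure, 8-pt half-log series, top 100 uM, 0.5% DMSO vehicle. Readout: ADK mRNA by qRT-PCR vs housekeeping genes; bidirectional curve fit relative to DMSO baseline.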

[13] = read-out: Alpha-fetoprotein (AFP) gene, AFP (gene 174); assay: LTEA_HepaRG_AFP: Life Technologies and Expression Analysis (LTEA) Assay for Alpha-fetoprotein (AFP) gene using HepaRG (AID 2283472)
Summary of the method: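 Measures AFP mRNA change in HepaRG after 48 h chemical exposure (8 half-log concentrations, highest 100 uM, 0.5% DMSO). Fold change relative to DMSO, fitted in both directions.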

[14] = read-out: CFLAR gene, CFLAR (gene 8837); assay: LTEA_HepaRG_CFLAR: Life Technologies and Expression Analysis (LTEA) Assay for CFLAR gene using HepaRG (AID 2283455)
Summary of the method: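 Gain- or loss-of-signal changes in CFLAR transcript were fitted bidirectionally relative to 0.5% DMSO. Cells (HepaRG, duplicate wells) were dosed for 48 h across eight half-log concentrations topping at 100 uM; quantitation by TaqMan qRT-PCR.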

[15] = read-out: growth arrest and DNA damage 45 (GADD45A), GADD45A (gene 1647); assay: LTEA_HepaRG_GADD45A: Life Technologies and Expression Analysis (LTEA) Assay for growth arrest and DNA damage 45 (GADD45A) using HepaRG (AID 2283458)
Summary of the method: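 Eight-point concentration-response in HepaRG cells: 48 h chemical exposure, 0.5% DMSO vehicle, top dose 100 uM. Normalized qRT-PCR mRNA readout with bidirectional fitting relative to DMSO.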

[16] = read-out: Broad substrate specificity ATP-binding cassette transporter ABCG2 (Homo sapiens) (UniProt Q9UNQ0); assay: LTEA_HepaRG_ABCG2: Life Technologies and Expression Analysis (LTEA) Assay for ABC Transporter (ABCG2) using HepaRG (AID 2283465)
Summary of the method: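 Gene expression of ABCG2 in HepaRG liver cells is quantified by qRT-PCR following 48 h exposure across an eight-point series topping at 100 uM. Values come from bidirectional fitting relative to DMSO vehicle.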

[17] = read-out: ATP-citrate lyase (ACLY), ACLY (gene 47); assay: LTEA_HepaRG_ACLY: Life Technologies and Expression Analysis (LTEA) Assay for ATP-citrate lyase (ACLY) using HepaRG (AID 2283466)
Summary of the method: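 ACLY expression changes in human HepaRG liver cells are quantified by qRT-PCR after 48 h exposure to test chemicals (maximum 100 uM, half-log steps). Values are fitted in both directions relative to 0.5% DMSO vehicle.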

[18] = read-out: Bcl-2 (BAX) gene, BAX (gene 581); assay: LTEA_HepaRG_BAX: Life Technologies and Expression Analysis (LTEA) Assay for Bcl-2 (BAX) gene using HepaRG (AID 2283470)
Summary of the method: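 Human HepaRG cells treated in duplicate for 48 h across eight concentrations (max 100 uM, 0.5% DMSO); BAX expression measured by qRT-PCR.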

BCL2L11 (gene 10018) = assay: LTEA_HepaRG_BCL2L11: Life Technologies and Expression Analysis (LTEA) Assay for Bcl-2 (BCL2L11) gene using HepaRG (AID 2283473)
Summary of the method: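 Human hepatic HepaRG cultures are treated 48 h with test chemicals (maximum 100 uM, 0.5% DMSO vehicle). Expression of BCL2L11 is measured by qRT-PCR against ACTB, GAPDH and POLR2A, with activity in either direction scored relative to vehicle.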

Measured: AC50

Broad substrate specificity ATP-binding cassette transporter ABCG2 (Homo sapiens), sequence (Q9UNQ0 whole entry, looked up): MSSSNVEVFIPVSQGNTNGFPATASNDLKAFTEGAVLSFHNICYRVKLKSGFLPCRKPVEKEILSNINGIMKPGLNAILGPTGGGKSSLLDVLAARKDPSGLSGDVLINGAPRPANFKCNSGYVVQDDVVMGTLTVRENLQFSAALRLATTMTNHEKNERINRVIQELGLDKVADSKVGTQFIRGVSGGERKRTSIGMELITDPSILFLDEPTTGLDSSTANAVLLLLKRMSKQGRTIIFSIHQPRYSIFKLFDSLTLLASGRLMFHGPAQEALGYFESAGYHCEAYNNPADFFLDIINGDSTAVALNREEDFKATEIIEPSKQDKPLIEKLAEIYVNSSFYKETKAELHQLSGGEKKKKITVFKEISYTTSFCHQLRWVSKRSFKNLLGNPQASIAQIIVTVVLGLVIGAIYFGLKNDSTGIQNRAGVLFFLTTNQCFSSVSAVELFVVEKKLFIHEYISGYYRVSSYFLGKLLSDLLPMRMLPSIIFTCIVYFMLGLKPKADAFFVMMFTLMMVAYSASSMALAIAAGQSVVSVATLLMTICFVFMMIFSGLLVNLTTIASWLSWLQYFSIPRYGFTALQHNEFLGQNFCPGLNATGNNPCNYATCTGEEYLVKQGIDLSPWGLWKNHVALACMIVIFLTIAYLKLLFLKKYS

COP(=O)(OC)OC(Br)C(Cl)(Cl)Br (configuration not stated)
active: [1] 50 µM
not listed: [14] | [15] | [16] | [17] | [18] | BCL2L11 (gene 10018)
inactive: all other assays above

CCCCOC(=O)c1ccccc1C(=O)O
active: [1] 36.1 µM
not listed: [6]
inactive: all other assays above

COP(=O)(OC)SCn1c(=O)oc2cc(Cl)cnc21
active: [1] 38.6 µM | [15] 0.029 µM | [7] 39.3 µM | BCL2L11 (gene 10018) 50 µM
not listed: [16] | [17]
inactive: all other assays above

N#CSCSC#N
active: [1] 50 µM | [14] 75.2 µM | [2] 80.6 µM | [3] 84.9 µM | [5] 50 µM | [7] 50 µM | [10] 12.5 µM | [18] 50 µM | [13] 80.2 µM | BCL2L11 (gene 10018) 78.8 µM
inactive: [15] | [4] | [6] | [8] | [9] | [11] | [12]

CCOP(=O)(SC(C)CC)N1CCSC1=O (configuration not stated)
active: [8] 27.1 µM
not listed: [16] | [17]
inactive: all other assays above

CC1(C(=O)Nc2ccc(O)c(Cl)c2Cl)CCCCC1
active: [1] 67.2 µM
not listed: [16] | [17]
inactive: all other assays above

CC1=NNC(=O)N(/N=C/c2cccnc2)C1
active: [1] 27.5 µM
not listed: [16] | [17] | [18]
inactive: all other assays above

CSc1nnc(C(C)(C)C)c(=O)n1N
not listed: [16]
inactive: all other assays above

CN(C)NC(=O)CCC(=O)O
not listed: [16] | [17]
inactive: all other assays above

CNC(=O)Oc1cccc2c1OC(C)(C)O2
not listed: [16] | [17]
inactive: all other assays above

Cc1ccn2nc(S(=O)(=O)Nc3c(F)cccc3F)nc2n1
not listed: [16]
inactive: all other assays above

Nc1c(Cl)cc([N+](=O)[O-])cc1Cl
active: [1] 7.36 µM | [14] 17.7 µM | [15] 78.9 µM | [3] 7.33 µM | [4] 31.1 µM | [5] 11.9 µM | [7] 37.4 µM | [8] 84.2 µM | [9] 22.8 µM | [10] 50 µM | [12] 64.1 µM | [13] 39.3 µM | BCL2L11 (gene 10018) 50 µM
inactive: [2] | [6] | [11] | [18]

CN(C)C(=O)Nc1cccc(C(F)(F)F)c1
active: [1] 24.7 µM | [15] 79.2 µM | BCL2L11 (gene 10018) 50 µM
not listed: [16]
inactive: all other assays above

O=c1ccc(=O)[nH][nH]1
not listed: [16] | [17]
inactive: all other assays above
